Results with a measured potency or affinity are listed apart. Active and inactive are the calls of the source. No rule for the calls is given here.
Test: HeLa cell cytotoxicity, dose response, cytotoxicity control, 48 h, plate reader, cherry-picks (AID 504942)

Compound	outcome
Cc1cc(C)nc(N(C#N)Cc2cccc([N+](=O)[O-])c2)n1	inactive
CCOC(=O)CC(C#N)c1cn(C)c2ccccc12 (centres undefined)	inactive
CC(C)CCNC(=O)c1cccc(Cl)c1	inactive
Clc1ccc2scc(CN3CCCCC3)c2c1	inactive
Cn1cccc1C(C#N)c1ccccc1C#N (centres undefined)	inactive
O=C1C2C(C(=O)N1Cc1ccco1)C1C=CC2C12CC2 (centres undefined)	inactive
O=S1(=O)CCOC[C@H](c2ccccc2)N1Cc1cccc(Cl)c1	inactive
OC(c1cccc(Cl)c1)c1nccc2ccccc12 (centres undefined)	inactive
CCOC(=O)c1cc2c(s1)-c1c(C)cccc1OC2	inactive
N#CC(c1ccc(Cl)cc1)c1cccc(Cl)n1 (centres undefined)	inactive
C=CCOC(=O)c1ccc(-n2cnc(C)n2)nc1	inactive
Clc1ccc2scc(CN3CCCC3)c2c1	inactive
COc1ccc(C(C#N)c2ccc(Cl)nn2)cc1 (centres undefined)	inactive
COc1ccccc1C(C#N)c1cccc(Cl)n1 (centres undefined)	inactive
CO/N=C/c1cn(-c2ccc(Cl)cc2)nn1	inactive
Cn1cccc1C(C#N)c1cccc(F)c1C#N (centres undefined)	inactive
O=C(NC1CCCC1)c1cc(Cl)ccc1[N+](=O)[O-]	inactive
Cc1cc(NC(=O)c2cc([N+](=O)[O-])cc([N+](=O)[O-])c2C)no1	inactive
O=C(/C=C/c1cccs1)c1cc(Cl)ccc1O	inactive
O=CNC1(c2ccccc2)CCCCC1	inactive
CCCCCC1CC(COc2ccccc2)OC1=O (centres undefined)	inactive
Cc1ccc2scc(CN3CCCC3)c2c1	inactive
CCOC(=O)c1ccc(-c2ccc(CO)o2)cc1	inactive
O=[N+]([O-])c1ccc(N2CCCCC2)nc1	inactive
Cc1cccc(C(C#N)c2ccc(Cl)nn2)c1 (centres undefined)	inactive
Cc1ccc(C(C#N)c2ccc(Cl)nn2)cc1 (centres undefined)	inactive
Clc1cccc(CNCCCSc2ncccn2)c1	inactive
Cc1cccc(NC(=O)Nc2cc(C)on2)c1	inactive
O=C1C=C(c2cccc(Cl)c2)C[C@@H](c2ccc(F)cc2)C1	inactive

Reference: PubChem BioAssay AID504942 (Broad Institute, 2011)
